Data on 13 molecules can be found in PubChem BioAssay (NCATS).

Where “and” joins values, the source holds several entries; their conditions need not be identical. Equal entries are not always repeated. Inconclusive results are not listed. Calls of active or inactive are those of the source. Unless noted, calls follow the shape of the dose curve; as a rule, active = well fitted curve in the direction sought with a large enough effect; inconclusive = small, poorly fitted or top-dose-only effect, or another doubt; inactive = no such curve, though single readings can be large; an effect the other way counts as inactive or inconclusive.

Assay [1] has as its target Luciferin 4-monooxygenase (Photinus pyralis) (UniProt P08659). Description: Biochemical firefly luciferase enzyme assay for NPC (AID 624030).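 Also: purified P. pyralis luciferase at 10 nM with luciferin and ATP substrate; 0% = DMSO and -100% = full luciferase inhibition by PTC124 control; nearly all actives have a fitted effect of over 70% in size.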 The procedure, abridged:
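Direct inhibition of firefly luciferase enzyme (10 nM final, 50 mM Tris Acetate) assessed by luminescence within 5 minutes. Percent activity scaled between DMSO and PTC124 positive control, with concentration-effect curves classified by fit quality and response.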

A short description of assay [2]: qHTS Assay for Identifying Gametocytocidal Compounds (AID 743244). Also: potency is read from the fitted curve at half-maximal effect.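 As to max response: % is scaled to controls: 0 for no effect and ±100 for the full control effect; actives lower the fluorescent signal which means gametocytes are killed.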 The note with it: P. falciparum 3D7 stage III-V gametocytes, alamarBlue, 72 h; max response: stronger effect = lower value. In a few lines: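 P. falciparum 3D7 stage III–V gametocytes (20,000 cells/well) were exposed to compounds for 72 h at 37 °C, 5% CO2. AlamarBlue was then added for 24 h; decreased resorufin fluorescence (Ex 525/Em 598 nm) indicated loss of viability.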
For orientation: Quantitative high-throughput screening tests each substance at several concentrations.

The test system of the next assay is astro. Description: Drug repurposing screens with cells derived from glioblastoma tumor samples (AID 1345199). Also: nearly all actives have a fitted effect of over 40% in size. Also: potency is read from the fitted curve at half-maximal effect. As to activity, negative = cell killing: % is scaled to controls: 0 for no effect and ±100 for the full control effect. As to conditions: viability, ATP luminescence, 48 h; series mostly up to 45.9 µM. The procedure, abridged:
(§1)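 Four patient lines of CD133+ GBM neurospheres were screened at several concentrations; hits were retested in those lines plus three slower-growing GBM lines, using 48-hour treatment and ATP-based viability.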

A short description of assay [3]: P-glycoprotein substrates identified in KB-3-1 adenocarcinoma cell line, qHTS therapeutic library screen (AID 1346986). Also: nearly all actives have a fitted effect of over 60% in size.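 Also: potency is read from the fitted curve at half-maximal effect; potency is for cytotoxicity meaning loss of cell viability.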 In a few lines:
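Counter-screen: cherry-picked hits retested in the KB pair and in HEK-293 pcDNA/MDR-19 cells ± tariquidar. Primary screen used 72 h CellTiter-Glo viability in KB-3-1 and KB-8-5-11.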

The test system of assay [4] is Zika virus NS2B-NS3 protease. Description: Primary screen GU AMC qHTS for Zika virus inhibitors (AID 1347154).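 Also: 0% = no-inhibitor control and -100% = no-enzyme control; nearly all actives have a fitted effect of over 70% in size.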 In a few lines:
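Fluorogenic AMC-substrate cleavage by noncovalent NS2B-NS3 protease complex (25 nM, pH 8.0 Tris buffer with Tween 20) followed for 15 minutes at room temperature (~20% conversion). Percent inhibition from ex340/em450 signal change, fitted by 4-parameter Hill equation.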

Assay [5] in a line: Primary qHTS for small molecule stabilizers of the endoplasmic reticulum resident proteome: Secreted ER Calcium Modulated Protein (SERCaMP) assay (AID 1508630). Also: % is scaled to controls: 0 for no effect and ±100 for the full control effect. In a few lines: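 GLuc-SERCaMP-expressing SH-SY5Y cells, pretreated 16 h with compound, are challenged with thapsigargin to empty ER calcium stores; after 4 h, coelenterazine is added directly to the medium and luminescence is imaged.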

The target in assay [6] is Catechol O-methyltransferase (Homo sapiens) (UniProt P21964). Description: Confirmatory Screen for Target Class Profiling of Small Molecule Inhibitors of Methyltransferases (AID 1745852; calls by dose curve; also: potency is read from the fitted curve at half-maximal effect). As to conditions: MTase-Glo luminescence, SAH detection, recombinant enzyme; measured here: COMT max response; stronger effect = lower value.
Sequence of Catechol O-methyltransferase (Homo sapiens) (P21964 whole entry, looked up): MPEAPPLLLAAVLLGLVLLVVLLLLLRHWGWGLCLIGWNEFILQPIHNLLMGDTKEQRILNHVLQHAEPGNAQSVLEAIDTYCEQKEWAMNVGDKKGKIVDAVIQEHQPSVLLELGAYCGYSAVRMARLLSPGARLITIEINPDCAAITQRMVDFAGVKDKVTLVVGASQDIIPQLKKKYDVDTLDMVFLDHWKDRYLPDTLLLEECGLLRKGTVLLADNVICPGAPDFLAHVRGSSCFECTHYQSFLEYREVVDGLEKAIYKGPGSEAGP
The target of assay [7] is Guanidinoacetate N-methyltransferase (Homo sapiens) (UniProt Q14353). The description is as above. The note with it: activity change, negative = inhibition: at 57.3 µM (top of the series) unless noted.
Assay [8] concerns the target Nicotinamide N-methyltransferase (Homo sapiens) (UniProt P40261). The description is as above. The note with it: MTase-Glo luminescence, SAH detection, recombinant enzyme; measured here: NNMT max response; stronger effect = lower value.
The target of assay [9] is Phenylethanolamine N-methyltransferase (Homo sapiens) (UniProt P11086). The assay is described as above. The note with it: MTase-Glo luminescence, SAH detection, recombinant enzyme; measured here: PNMT max response; stronger effect = lower value.
Sequence of Phenylethanolamine N-methyltransferase (Homo sapiens) (P11086 whole entry, looked up): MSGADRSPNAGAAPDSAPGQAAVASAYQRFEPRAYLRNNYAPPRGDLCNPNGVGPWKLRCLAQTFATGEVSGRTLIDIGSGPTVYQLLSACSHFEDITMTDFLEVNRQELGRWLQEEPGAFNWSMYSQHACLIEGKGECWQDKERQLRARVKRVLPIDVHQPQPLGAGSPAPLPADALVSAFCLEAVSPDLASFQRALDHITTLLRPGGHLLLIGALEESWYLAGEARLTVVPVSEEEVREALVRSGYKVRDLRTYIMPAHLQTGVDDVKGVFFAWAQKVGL
The nature of assay [10]: qHTS to identify inhibitors of the type 1 interferon - major histocompatibility complex class I in skeletal muscle: primary screen against the NCATS Mechanism Interrogation Plate v5.0 (MIPE) Libary (AID 1347411). Also: nearly all actives have a fitted effect of over 65% in size. Also: potency is read from the fitted curve at half-maximal effect.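 As to activity change, negative = inhibition: plate controls were vehicle for no effect and reference inhibitor for full effect.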 In a few lines:
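Cells were genome-edited human myoblasts carrying a HiBit tag on endogenous HLA-B. They were treated with IFN-beta (4.0 ng/ml) and titrated compounds (top 46 uM) for 24 hrs before lytic HiBiT detection.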

Assay [11] is described as follows: qHTS assay to identify inhibitors of the type 1 interferon - major histocompatibility complex class I in skeletal muscle: Counter screen cell viability and HiBit confirmation (AID 1347412). Also: potency is read from the fitted curve at half-maximal effect. As to activity change, negative = inhibition: % is scaled to controls: 0 for no effect and ±100 for the full control effect. As to all read-outs here: nearly all actives have a fitted effect of over 60% in size. The note with it: iHSKM muscle cells + IFN-b, HiBiT or CellTiter-Glo, 24 h; for Potency: HiBiT; for activity change, negative = inhibition: Viability, at 45.9 µM (top of the series). The procedure, abridged:
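Luminescence read-out: Nano-Glo HiBiT lytic signal from C-terminally HiBiT-tagged HLA-B in CRISPR-edited human myoblasts, plus CellTiter Glo ATP as viability counter screen. IFN-beta 4.0 ng/ml; 24 hrs treatment at 37 C, 5% CO2.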

Assay [12] can be described thus: Drug repurposing screens with cells derived from glioblastoma tumor samples (AID 1345199). Also: potency is read from the fitted curve at half-maximal effect. As to activity, negative = cell killing: % is scaled to controls: 0 for no effect and ±100 for the full control effect. As to all read-outs here: nearly all actives have a fitted effect of over 40% in size. The note with it: GBM patient neurospheres viability, ATP luminescence, 48 h; for Potency: tumour line A. In a few lines: as §1
In assay [13] the target is Cytochrome P450 2D6 (Homo sapiens) (UniProt P10635). Description: Cytochrome P450 family 2 subfamily D member 6 (CYP2D6) small molecule antagonists: luciferase biochemical (cell-free) qHTS assay (AID 1645840; active = well fitted curve in the direction sought with a large enough effect in the repeat runs; an effect the other way counts as inactive or inconclusive; also: potency is read from the fitted curve at half-maximal effect; nearly all actives have a fitted effect of over 55% in size). In a few lines: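 P450-Glo luminescent screen: recombinant CYP2D6 enzyme–proluciferin substrate mix preincubated with compound 10 min at room temperature, then NADPH regeneration added for 1 h at room temperature. Detection reagent added for 20 min; luciferin light read as relative luminescence units.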
Sequence of Cytochrome P450 2D6 (Homo sapiens) (P10635 whole entry, looked up): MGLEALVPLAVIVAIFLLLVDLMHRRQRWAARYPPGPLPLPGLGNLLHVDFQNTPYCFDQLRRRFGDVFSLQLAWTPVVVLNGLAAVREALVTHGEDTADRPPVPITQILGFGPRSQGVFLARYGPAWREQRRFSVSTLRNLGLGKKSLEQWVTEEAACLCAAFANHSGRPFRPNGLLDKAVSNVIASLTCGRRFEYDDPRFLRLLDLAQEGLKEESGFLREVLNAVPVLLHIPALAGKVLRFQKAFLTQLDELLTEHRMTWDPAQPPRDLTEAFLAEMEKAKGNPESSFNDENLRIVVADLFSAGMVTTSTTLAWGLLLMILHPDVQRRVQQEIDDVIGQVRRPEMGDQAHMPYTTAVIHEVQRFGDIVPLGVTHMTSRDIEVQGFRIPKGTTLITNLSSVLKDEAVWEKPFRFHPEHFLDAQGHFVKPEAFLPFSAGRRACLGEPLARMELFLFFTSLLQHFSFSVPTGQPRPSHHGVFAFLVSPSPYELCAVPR

Assay [14] concerns the target Cytochrome P450 2C9 (Homo sapiens) (UniProt P11712). Description: Cytochrome P450 family 2 subfamily C member 9 (CYP2C9) small molecule antagonists: luciferase biochemical (cell-free) qHTS assay (AID 1645842; active = well fitted curve in the direction sought with a large enough effect in the repeat runs; an effect the other way counts as inactive or inconclusive; also: % is scaled to controls: 0 for no effect and ±100 for the full control effect; nearly all actives have a fitted effect of over 55% in size). The procedure, abridged:
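Luminescence, after 20 min with luciferin detection reagent, reflected CYP2C9 turnover during a 1 h NADPH-driven reaction at 37C. Enzyme-substrate mix contained 0.4% bovine serum albumin and was preincubated with compound 10 min at room temperature.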

Setting [15] is: at 45.9 µM (top of the series), tumour line D.
Setting [16] is: at 46.1 µM (top of the series), tumour line C.

Sequence of Luciferin 4-monooxygenase (Photinus pyralis) (P08659 whole entry, looked up): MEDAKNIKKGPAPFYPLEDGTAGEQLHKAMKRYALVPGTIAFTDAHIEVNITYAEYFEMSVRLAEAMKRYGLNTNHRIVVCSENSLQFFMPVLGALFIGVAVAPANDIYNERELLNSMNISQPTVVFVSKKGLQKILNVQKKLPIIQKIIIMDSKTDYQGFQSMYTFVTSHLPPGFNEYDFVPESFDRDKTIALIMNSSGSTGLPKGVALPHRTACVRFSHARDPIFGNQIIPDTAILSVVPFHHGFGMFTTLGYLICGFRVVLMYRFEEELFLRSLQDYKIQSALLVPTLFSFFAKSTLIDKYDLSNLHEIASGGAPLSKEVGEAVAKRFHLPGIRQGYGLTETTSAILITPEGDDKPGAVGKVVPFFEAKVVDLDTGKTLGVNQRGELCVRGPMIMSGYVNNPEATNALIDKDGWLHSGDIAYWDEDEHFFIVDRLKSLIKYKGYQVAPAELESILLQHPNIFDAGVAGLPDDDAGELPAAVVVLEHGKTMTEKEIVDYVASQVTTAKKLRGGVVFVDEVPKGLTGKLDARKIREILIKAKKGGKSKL
Sequence of Cytochrome P450 2C9 (Homo sapiens) (P11712 whole entry, looked up): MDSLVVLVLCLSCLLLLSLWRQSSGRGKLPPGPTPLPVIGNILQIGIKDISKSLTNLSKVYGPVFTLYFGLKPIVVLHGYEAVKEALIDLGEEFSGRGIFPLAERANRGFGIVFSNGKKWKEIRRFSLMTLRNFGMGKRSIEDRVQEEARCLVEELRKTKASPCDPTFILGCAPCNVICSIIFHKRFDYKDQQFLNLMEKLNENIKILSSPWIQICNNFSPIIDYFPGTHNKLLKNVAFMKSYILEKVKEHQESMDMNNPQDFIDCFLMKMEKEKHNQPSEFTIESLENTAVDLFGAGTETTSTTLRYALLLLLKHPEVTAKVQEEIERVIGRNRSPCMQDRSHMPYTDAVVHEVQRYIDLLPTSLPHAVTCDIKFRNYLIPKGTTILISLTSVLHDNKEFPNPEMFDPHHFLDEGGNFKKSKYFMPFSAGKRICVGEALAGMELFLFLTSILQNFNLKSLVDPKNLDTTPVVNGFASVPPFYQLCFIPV
Sequence of Nicotinamide N-methyltransferase (Homo sapiens) (P40261 whole entry, looked up): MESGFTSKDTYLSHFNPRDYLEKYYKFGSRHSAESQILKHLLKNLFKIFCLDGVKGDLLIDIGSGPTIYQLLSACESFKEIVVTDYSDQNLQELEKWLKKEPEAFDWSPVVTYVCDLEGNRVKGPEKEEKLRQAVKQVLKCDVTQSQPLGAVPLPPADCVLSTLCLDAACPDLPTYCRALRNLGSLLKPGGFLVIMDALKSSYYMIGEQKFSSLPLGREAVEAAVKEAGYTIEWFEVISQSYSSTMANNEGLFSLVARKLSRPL

`CC1(C)N=C(N)N=C(N)N1c1ccc(Cl)cc1`: the Potency result (in assay [1]; with astro) was “inactive” throughout. For the same molecule, the max response in assay [2] was -2.29% (inactive).

In the case of `Cn1cc(C2=C(c3cn(CCCSC(=N)N)c4ccccc34)C(=O)NC2=O)c2ccccc21`, the Potency in [3] was 5.17 µM (active). The Potency result in [4] and in assay [5] was “inactive” throughout.

As for `Nc1ncnc2c1c(I)cn2C1OC(CO)C(O)C1O` (stereo not drawn), the Potency in [3] is 3.26 µM (active); in assay [7] it was 12.1 µM (active). Besides, the Potency result in assay [4] and in assay [5] was “inactive” throughout. Further, the activity is -96.2% in [6], -88.4% in assay [8] and -97.6% in assay [9].

For the molecule `C#Cc1cccc(Nc2ncnc3cc(OC)c(OC)cc23)c1`, the Potency in assay [3] is 5.17 µM (active). The Potency entry in assay [4] was “inactive”.

As to `C=CC(=O)Nc1cccc(C)c1Nc1ncc2cc(-c3c(Cl)c(OC)cc(OC)c3Cl)ccc2n1`, the values for the Potency in assay [3], in [10] and in [11] were 14.6 µM (active), 11.7 µM (active) and 15.7 µM (active), respectively. The activity change, negative = inhibition in assay [11] is 1.08% (inactive).

On to `CCCCCCCCCCCCCCCCSCC(COC)COP(=O)([O-])OCC[N+](C)(C)C` (stereo not drawn), for which the Potency entry (in assay [1]; with astro) was “inactive” in each case. In assay [2], the max response was -10.5% (inactive). Further, the activity, negative = cell killing is -10.7% (inactive) in assay [12] (setting [15]) and 5.78% (inactive) in assay [12] (setting [16]). Also, the Potency in assay [12] is 22.4 µM (active).

For `CCC(=O)O[C@H]1CC[C@H]2[C@@H]3CCc4cc(O)ccc4[C@H]3CC[C@]12C`, the max response in assay [2] is 3.09% (inactive). The Potency in the assay on astro was 12.6 µM (active).

On to `CN1CCC(c2c(O)cc(O)c3c(=O)cc(-c4ccccc4Cl)oc23)C1CO` (stereo not drawn), for which the Potency in [3] was 0.92 µM (active); in assay [10], 0.739 µM (active); in [11], 0.787 µM (active). For the same molecule, the activity change, negative = inhibition in assay [11] was -2.93% (inactive).

For `C/C1=C2N=C(/C=C3N=C(/C(C)=C4\[N-]C(C(CC(N)=O)C4(C)CCC(=O)NCC(C)OP(=O)([O-])OC4C(CO)OC(n5cnc6cc(C)c(C)cc65)C4O)C4(C)N=C1C(CCC(N)=O)C4(C)CC(N)=O)C(CCC(N)=O)C\3(C)C)C(CCC(N)=O)C/2(C)CC(N)=O.[CH3-].[Co+3]` (stereo not drawn), the Potency in assay [2] was 22.4 µM (active). Also, in assay [12] (setting [15]), the activity, negative = cell killing is -36.9% (inactive).

For `C[C@@H]1N=C(N)NC(N(C)C)=N1`, the Potency entry in [3] and in assay [10] was “inactive” throughout.

As to `COc1cc(/C=C(\C#N)C(N)=O)cc(CSc2nc3ccccc3s2)c1O`, the Potency entry in assay [3], in assay [4] and in assay [5] was “inactive” throughout.

In the case of `CCCCCCCC[N+](C)(C)CCCCCCCC`, the Potency result in assay [1] and in assay [14] was “inactive” throughout. Also, the Potency in [2] is 7.94 µM (active) and 8.91 µM (active); in assay [13], 0.674 µM (active); with astro, 20 µM (active) and 12.6 µM (active).

As for `COc1cc([C@@H]2c3cc4c(cc3C(O[C@@H]3O[C@@H]5CO[C@@H](C)O[C@H]5[C@H](O)[C@H]3O)C3COC(=O)[C@@H]32)OCO4)cc(OC)c1OP(=O)(O)O` (stereo partly drawn), the max response in assay [2] is 4.76% (inactive) and -12.7% (inactive). For the same molecule, the activity, negative = cell killing in assay [12] (at 45.9 µM (top of the series), tumour line B) was -18.7% (inactive); in assay [12] (setting [15]), -17% (inactive); in [12] (setting [16]), -13.7% (inactive). The Potency in assay [12] is 15.8 µM (active).
